The results in this text go back to PubChem BioAssay (Tox21).

Test [1] can be described thus: qHTS assay for small molecules that induce genotoxicity in human embryonic kidney cells expressing luciferase-tagged ATAD5 (AID 651632). Also: nearly all actives have a fitted effect of over 15% in size. In short, it runs like this: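 Cells were seeded at 2,000 per well, dosed with compound, and incubated 16 hr at 37C in 5% CO2. Luciferase activity was then quantified after a 30 min room-temperature incubation with Amplite.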
A general note: Quantitative high-throughput screening tests each substance at several concentrations.

A short description of test [2]: qHTS assay for small molecule disruptors of the mitochondrial membrane potential (AID 720635). Also: potency is read from the fitted curve at half-maximal effect. In short, it runs like this:
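HepG2 cells (2,000/well) attached overnight at 37C, then took compound for 1 hr at 37C, 5% CO2. Mito-MPS dye was added for 30 min; fluorescence was read at 490/535 nm (monomers) and 540/590 nm (aggregates).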

Test [3] is described as follows: qHTS assay to test for compound auto fluorescence at 590 nm (red) in HepG2 cells (AID 720674). In short, it runs like this:
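Rose Bengal sodium served as the red fluorophore standard. HepG2 monolayers (overnight attachment, MEM with 10% FBS) were exposed to test compounds for 1 hr at 37 C and read at Ex 540/Em 590 nm.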

Test [4] in a line: qHTS assay to test for compound auto fluorescence at 535 nm (green) in HepG2 cells (AID 720675).
Test [5] in a line: qHTS assay to test for compound auto fluorescence at 460 nm (blue) in HEK293 cells (AID 720678). In short, it runs like this:
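Triamterene serves as the blue fluorophore standard. Compound signal at 405/460 nm is read in HEK293 wells (2,000 cells, 10% dialyzed FBS) after overnight treatment at 37C.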

Test [6] in a line: qHTS assay to test for compound auto fluorescence at 535 nm (green) in HEK293 cells (AID 720680).
A short description of test [7]: qHTS assay to test for compound auto fluorescence at 460 nm (blue) in HEK293 cell free culture (AID 720681). Summed up: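 Test compounds were pinned into cell-free culture medium (DMEM with 10% FBS) and fluorescence was read directly at Ex/Em 405/460 nm. Signals were expressed as fluorescence equivalents of triamterene, with DMSO vehicle as control.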
The nature of test [8]: qHTS assay to test for compound auto fluorescence at 535 nm (green) in HEK293 cell free culture (AID 720682). In short, it runs like this:
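Cell-free medium (DMEM, 10% FBS) receives compound or DMSO by pintool. Plate read directly at Ex 485/Em 535 nm. Signal converted to fluorescein equivalency.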

Test [9] is described as follows: qHTS assay to test for compound auto fluorescence at 590 nm (red) in HEK293 cell free culture (AID 720683). Summed up:
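Tox21 10K library compounds were pinned into cell-free DMEM with 10% FBS and fluorescence was read at excitation 540 nm. Activity is expressed as Rose Bengal sodium equivalency.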

The nature of test [10]: qHTS assay to test for compound auto fluorescence at 590 nm (red) in HepG2 cell free culture (AID 720684). In short, it runs like this: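 Ex 540 / Em 590 nm read of compound in cell-free MEM (10% FBS). Rose Bengal sodium reference.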
Test [11] in a line: qHTS assay to test for compound auto fluorescence at 460 nm (blue) in HepG2 cell free culture (AID 720685). Summed up:
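Cell-free plates of MEM plus 10% FBS received 23 nL compound or DMSO vehicle; blue-channel (405/460 nm) intensity scored against triamterene as reference fluorophore.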

Test [12] is described as follows: qHTS assay to test for compound auto fluorescence at 535 nm (green) in HepG2 cell free culture (AID 720686).
Test [13] in a line: qHTS assay to test for compound auto fluorescence at 460 nm (blue) in HepG2 cells (AID 720687). Summed up: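 Cells (2,000/well in MEM with 10% FBS) attached overnight at 37 C, then were exposed to compound or DMSO for 1 hr at 37 C, 5% CO2. Fluorescence read at Ex/Em 405/460 nm, expressed as triamterene-equivalent signal.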
A short description of test [14]: qHTS assay to test for compound auto fluorescence at 590 nm (red) in HEK293 cells (AID 720679). Summed up: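 We plated HEK293 cells in 10% dialyzed FBS medium, let them adhere for 4-5 hr, then added 23 nL compound. Overnight at 37C and 5% CO2 preceded fluorescence measurement at 540/590nm.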
Test [15] in a line: qHTS assay for small molecule agonists of the p53 signaling pathway - cell viability (AID 651633; calls by dose curve; also: nearly all actives have a fitted effect of over 30% in size; also: potency is read from the fitted curve at half-maximal effect). Summed up:
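p53RE-bla cells, seeded at 4,000 per well and rested 5 h at 37 C/5% CO2, received compounds in DMSO for 16 h at 37 C. CellTiter-Glo was then added, and luminescence was read after 30 min at room temperature to gauge cytotoxicity.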

A short description of test [16]: qHTS assay for small molecules that induce genotoxicity in human embryonic kidney cells expressing luciferase-tagged ATAD5 - cell viability (AID 651634; calls by dose curve; also: nearly all actives have a fitted effect of over 25% in size; also: potency is read from the fitted curve at half-maximal effect). In short, it runs like this: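 Cells (HEK293T, luciferase-tagged ATAD5) are seeded at 2,000 per well, dosed with compound or DMSO vehicle, and incubated 15.5 hr at 37C and 5% CO2. CellTiter-Fluor is added for 30 min before fluorescence is measured.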

The target in test [17] is Glucocorticoid receptor (Homo sapiens) (UniProt P04150). The experiment in a line: qHTS assay to identify small molecule agonists of the glucocorticoid receptor (GR) signaling pathway (AID 720691; active = well fitted activation curve with a large enough effect in the signal ratio in the repeat runs, not every such curve was filed as active; the % refers to the signal ratio). Summed up:
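Steps: seed GR-bla HeLa cells, incubate 4 h at 37 C/5% CO2; pin-transfer DMSO-dissolved compounds; incubate 18 h at 37 C; add LiveBLAzer B/G FRET substrate; after 2 h at room temperature, measure fluorescence.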

The nature of test [18]: qHTS assay for small molecule disruptors of the mitochondrial membrane potential - cell viability (AID 720634; calls by dose curve; also: nearly all actives have a fitted effect of over 20% in size; also: potency is read from the fitted curve at half-maximal effect). Summed up:
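Cytotoxicity was measured by ATP quantitation in HepG2 wells that had first been treated with compound for 1 hr and stained with m-MPI dye; CellTiter-Glo incubation was 30 min at room temperature.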

The target in test [19] is Glucocorticoid receptor (Homo sapiens) (UniProt P04150). The experiment in a line: qHTS assay to identify small molecule antagonists of the glucocorticoid receptor (GR) signaling pathway (AID 720692; active = well fitted inhibition curve with a large enough effect in the signal ratio in the repeat runs, not every such curve was filed as active; the % refers to the signal ratio). Summed up:
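Antagonism was scored as loss of dexamethasone-driven (5 nM final) reporter signal in HeLa cells bearing a glucocorticoid response element–beta-lactamase construct, after 18 h compound exposure at 37 C and 2 h FRET substrate loading.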

Molecules are shown by their SMILES. A number with no mark means an inactive call. Records with an inconclusive call do not appear. Calls of active or inactive are those of the source. Unless noted, calls follow the shape of the dose curve; as a rule, active = well fitted curve in the direction sought with a large enough effect in the repeat runs; inconclusive = weak or mixed curves; inactive = no such curve, though single readings can be large; an effect the other way counts as inactive or inconclusive.

Glucocorticoid receptor (Homo sapiens), sequence (P04150 whole entry, looked up): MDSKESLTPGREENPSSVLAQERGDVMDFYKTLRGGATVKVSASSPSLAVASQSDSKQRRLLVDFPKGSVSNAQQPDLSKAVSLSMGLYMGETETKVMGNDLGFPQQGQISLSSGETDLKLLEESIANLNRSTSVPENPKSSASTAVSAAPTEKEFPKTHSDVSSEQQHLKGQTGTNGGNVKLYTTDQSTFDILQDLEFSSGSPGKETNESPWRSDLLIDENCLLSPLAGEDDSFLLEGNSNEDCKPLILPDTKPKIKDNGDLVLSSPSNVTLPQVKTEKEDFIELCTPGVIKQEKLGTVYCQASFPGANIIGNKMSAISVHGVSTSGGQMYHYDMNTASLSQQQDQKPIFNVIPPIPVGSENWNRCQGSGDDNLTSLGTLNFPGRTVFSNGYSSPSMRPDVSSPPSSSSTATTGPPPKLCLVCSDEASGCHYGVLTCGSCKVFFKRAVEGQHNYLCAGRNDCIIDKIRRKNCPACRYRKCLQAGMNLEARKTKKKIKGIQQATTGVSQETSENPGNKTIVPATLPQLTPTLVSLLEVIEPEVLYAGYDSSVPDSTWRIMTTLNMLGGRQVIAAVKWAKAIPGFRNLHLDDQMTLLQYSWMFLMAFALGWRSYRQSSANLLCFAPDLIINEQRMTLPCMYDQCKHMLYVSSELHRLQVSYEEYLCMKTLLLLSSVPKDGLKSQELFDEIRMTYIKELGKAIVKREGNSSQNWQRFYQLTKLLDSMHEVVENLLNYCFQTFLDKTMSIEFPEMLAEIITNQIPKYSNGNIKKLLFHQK

Turning to `O=C(Nc1ccc2[nH]ccc2c1)c1cc2cc(F)ccc2n1Cc1cccc(F)c1`, the Potency result in [1], in test [5], in test [7], in [11] and in test [13] was “inactive” each time. For the same compound, in test [2], the Potency is 0.686 µM (active). Besides, the compound was called inactive in test [3], in test [4], in test [6], in test [8], in test [9] and in test [10]. Moreover, the result in test [12] was inactive.

For `CCOP(=O)(NC(C)C)Oc1ccc(SC)c(C)c1` (stereo not drawn), the compound was called inactive in test [3], in [4], in test [14], in [6], in test [8] and in test [9]. Further, the compound was called inactive in test [10] and in [12]. The Potency result in test [5], in test [7], in test [11] and in test [13] was “inactive” each time.

On to `O=C(O)C1C2CCC(O2)C1C(=O)O` (stereo not drawn), for which the Potency result in [15], in test [16], in [5], in test [7], in test [13] and in [17] was “inactive” in each case. Also, the call in [3], in test [4], in [14], in test [6], in test [8] and in test [9] was inactive. Moreover, the compound was called inactive in [10] and in test [12].

In the case of `CC(=O)[O-].CC(=O)[O-].O.O.[Cd+2]`, the Potency in test [16] was 0.214 µM (active). Also, the compound was called inactive in [3], in [4], in test [6], in [8], in test [9] and in test [10]. Also, the compound was classed as inactive in [12]. Further, the Potency result in test [5], in test [7] and in test [13] was “inactive” in each case.

On to `CN(C)c1ccc(N=Nc2ccccc2)cc1`, for which the Potency result in [15], in [5], in test [7], in test [11], in test [13] and in test [19] was “inactive” each time. Also, the Potency in test [16] is 68.7 µM (active); in test [18], 48.6 µM (active). Moreover, the outcome in test [3], in test [4], in test [14], in test [6], in test [8] and in test [9] was inactive. Also, the compound was called inactive in [10] and in [12].

Take `CCCSP(=O)(OCC)SCCC`: the Potency result in [16], in [18], in test [5], in [7], in test [11] and in test [13] was “inactive” in each case. In test [17], the Potency result was “inactive”. Moreover, the compound was called inactive in [3], in test [4], in [14], in test [6], in test [8] and in [9]. For the same compound, the call in test [10] and in test [12] was inactive.

Take `C[C@@H]1CC[C@@]2(OC1)O[C@H]1[C@@H](O)[C@H]3[C@@H]4CC[C@H]5C[C@@H](O[C@@H]6O[C@H](CO)[C@H](O[C@@H]7O[C@H](CO)[C@@H](O)[C@H](O[C@@H]8OC[C@@H](O)[C@H](O)[C@H]8O)[C@H]7O[C@@H]7O[C@H](CO)[C@@H](O)[C@H](O[C@@H]8O[C@H](CO)[C@@H](O)[C@H](O)[C@H]8O)[C@H]7O)[C@H](O)[C@H]6O)[C@H](O)C[C@]5(C)[C@H]4CC[C@]3(C)[C@H]1[C@@H]2C`: the Potency in test [15] is 23 µM (active); in test [16] it was 64.9 µM (active); in test [18], 18.3 µM (active); in test [2] it was 4.59 µM (active). For the same compound, the outcome in [3], in test [4], in [6], in test [8], in test [9] and in test [12] was inactive. In addition, the Potency entry in test [5], in [7] and in test [13] was “inactive” in each case.

Take `CC1(C)C(/C=C(\Cl)C(F)(F)F)C1C(=O)OC(C#N)c1cccc(Oc2ccccc2)c1` (stereo not drawn): the Potency entry in test [1], in test [16], in test [5], in test [7], in test [11] and in [13] was “inactive” in each case. For the same compound, the Potency in test [2] is 34.9 µM (active). Also, the compound was classed as inactive in [3], in test [4], in test [6], in [8], in [9] and in [10]. In test [12], the outcome was inactive.
